# In PubChem BioAssay (NCI):
# About 83,000 compounds went through this panel and 20% of them were active in at least one assay; those are over-represented in the sample as a whole.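 Compound tested at a single concentration for 48 hours in 96-well plates; a percent growth value below 10 was scored as active.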 Values without a mark were called inactive. Activity calls are given as the source filed them.
# Legend:
# Assay in all cases: NCI-60 one-dose screen, 48 h (100 = growth as untreated, 0 = no growth, -100 = all killed)
# Conditions in all cases: 10 µM unless noted
# T-47D breast = tested on: T-47D breast
# BT-549 breast = tested on: BT-549 breast
# MDA-MB-435 melanoma = tested on: MDA-MB-435 melanoma
# SW-620 colon = tested on: SW-620 colon
# MCF7 breast = tested on: MCF7 breast
# HCT-116 colon = tested on: HCT-116 colon
# HCC-2998 colon = tested on: HCC-2998 colon
# KM12 colon = tested on: KM12 colon
Compound,growth (T-47D breast),growth (BT-549 breast),growth (MDA-MB-435 melanoma),growth (SW-620 colon),growth (MCF7 breast),growth (HCT-116 colon),growth (HCC-2998 colon),growth (KM12 colon)
CCOC(=O)C1C(=O)NC(C(=O)OCC)(C(=O)OCC)C1CC (stereo not drawn),109%,112%,115%,115%,104%,110%,108%,112%
c1ccc(-c2nc(Nc3nccnn3)c3ccccc3n2)cc1,83.4%,99.1%,101%,97.9%,75%,100%,106%,97.8%
N/C(=N\c1nc2ccccc2s1)NC(=O)Nc1ccccc1Cl,37%,18.6%,-31.8% (active),27.7%,21.1%,13%,14.2%,12.7%
COC(=O)[C@H](Cc1cn(C)cn1)NC(=O)[C@H](Cc1ccccc1)NC(=O)Nc1cc(C(F)(F)F)cc(C(F)(F)F)c1,-55.3% [100 µM] (active),-95.5% [100 µM] (active),-85.4% [100 µM] (active),-46.2% [100 µM] (active),-60.8% [100 µM] (active),-91.5% [100 µM] (active),-86.9% [100 µM] (active),-92.2% [100 µM] (active)
COc1cc(-c2nc3nc4sc(C)c(C)c4c(=O)n3[nH]2)cc(OC)c1OC,57%,77.8%,7.6% (active),79.1%,35.7%,75.9%,94.2%,76.6%
O=CN1N=C(c2ccc(Cl)cc2)CC1c1cccc(Nc2ccnc3cc(Cl)ccc23)c1 (stereo not drawn),11.8%,7.26% (active),4.68% (active),27%,11.3%,7.72% (active),40.9%,19.8%
C[C@H]1O[C@@H](O[C@H]2[C@@H](O)C[C@H](O[C@H]3[C@@H](O)C[C@H](O[C@H]4CC[C@]5(C)C6C[C@@H](O)[C@]7(C)[C@@H](C8=CC(=O)OC8)CC[C@]7(O)C6CC[C@@H]5C4)O[C@@H]3C)O[C@@H]2C)C[C@H](O)[C@@H]1O (stereo partly drawn),-49.1% (active),-89.6% (active),-100% (active),-97.9% (active),-26.5% (active),-88.7% (active),-79.1% (active),-100% (active)
OCCCc1n(Cc2ccc3ccccc3c2)c2ccccc2[n+]1Cc1ccc2ccccc2c1,13.2%,5.33% (active),0.65% (active),19.3%,9.45% (active),10.4%,12.5%,-20.9% (active)
COc1ccc(C2=NN(C(C)=O)C(c3c(C)nn(-c4ccccc4)c3N3CCOCC3)C2)cc1 (stereo not drawn),93.3%,77%,97.2%,96.6%,91.7%,82.3%,102%,100%
O=c1[nH]c(SCc2ccccc2)nc2nc(Nc3ccc(NC(=S)Nc4ccccc4)cc3)nc(-c3ccc(O)cc3O)c12,73.1%,91.7%,104%,96.8%,99.2%,102%,98.6%,89.4%
CC(=O)Nc1ccc(C(=O)COc2cccc(/C=C3\CCc4ccccc4C3=O)c2)cc1,67.9%,66%,85.8%,47%,19.6%,81%,93.7%,91%
COc1cccc2c1C(=O)c1c(O)c3c(c(O)c1C2=O)C[C@@](O)(C(C)=O)C[C@@H]3O[C@H]1C[C@H](N)[C@H](O)[C@H](C)O1,-12.2% (active),-58.8% (active),-98.7% (active),-12.8% (active),0% (active),0.333% (active),-70.4% (active),-14.9% (active)
COc1cc(C2CC(c3ccc(C)cc3)=NN2C=O)ccc1OCCN(C)C (stereo not drawn),90.6%,80.7%,102%,96.5%,92.5%,88.9%,98.4%,101%
COc1cc(C2CC(C3C(=O)N(C)C(=O)N(C)C3=O)=NN2c2cc(Cl)cc(Cl)c2)cc(OC)c1OC (stereo not drawn),79.4%,99.2%,98%,94.7%,90.4%,87.3%,87.7%,91.8%
Cc1cc2ccccn2c1C(=O)c1ccc(C(=O)c2ccccc2)cc1,77.3%,92.5%,91.3%,84.2%,96.5%,88.7%,83.8%,113%
COc1ccc2nc(N/N=C(\C)c3ccccn3)cc(C)c2c1,0.953% (active),-87.8% (active),-94.9% (active),-68% (active),-74.6% (active),-68.7% (active),-68.3% (active),-35.7% (active)

Compound,growth (T-47D breast),growth (BT-549 breast),growth (MDA-MB-435 melanoma),growth (SW-620 colon),growth (MCF7 breast),growth (HCT-116 colon),growth (HCC-2998 colon),growth (KM12 colon)
O=C(Nc1ccccc1S)c1ccccc1,105%,99.9%,101%,98.5%,91.1%,96.2%,109%,104%
COc1cc(/C=C2\SC(N3CCCCC3)=NC2=O)ccc1OCCCCCCOc1ccc(/C=C2\SC(N3CCCCC3)=NC2=O)cc1OC,21.9%,-36.6% (active),-48% (active),-24.7% (active),16.6%,-64.3% (active),-76.5% (active),-72.1% (active)
c1cc[n+](Cc2ccnc3ccccc23)cc1,106%,112%,100%,50.2%,41.1%,21.1%,105%,103%
COc1ccc(N2CCN(CC(=O)N3CCN(c4nnc(-c5ccccc5)c(-c5ccccc5)n4)CC3)CC2)cc1,20.1%,47.8%,45.2%,54.6%,36.4%,29.5%,62.4%,37.2%
CN1CCN(CCCCCN=c2cc3c(=O)n(CCCCCN4CCN(C)CC4)c(=O)c4c(NCCCCCN5CCN(C)CC5)cc5c(O)n(CCCCCN6CCN(C)CC6)c(=O)c2c5c4-3)CC1,16.5%,11.4%,-41.5% (active),21.9%,-6.01% (active),2.16% (active),29.1%,2.69% (active)
NS(=O)(=O)c1cc2c(cc1Cl)NC=NS2(=O)=O,97.7%,95.9%,102%,111%,96.9%,98%,93.4%,106%
CC(=O)N1N=C(c2ccc3c(c2)OCO3)CC1c1c(C)nn(-c2ccccc2)c1N(C)Cc1ccccc1 (stereo not drawn),58.6%,85.2%,90.7%,85.9%,66.1%,57.3%,97.2%,83.6%
COc1cc(OC)c2c(c1Cl)O[C@]1(C2=O)C(OCc2ccccc2)=CC(=O)C[C@H]1C,8.09% (active),24.2%,-44.5% (active),19.8%,12.7%,7.75% (active),-5.11% (active),7.93% (active)
C/C(=C\CCc1ccoc1)CC/C=C(\C)CCCNc1ccc(F)cc1,77.8%,97.1%,99.2%,90.6%,92.8%,85.2%,111%,96.3%
NS(=O)(=O)c1ccc(-n2ncc3c(SCc4ccccc4)ncnc32)cc1,91.6%,91.6%,106%,95.5%,98.7%,82.7%,127%,94.1%
N#Cc1c(NC(=O)c2ccco2)[n+]([O-])c2cc(Cl)c(Cl)cc2[n+]1[O-],112%,94.4%,126%,119%,87.8%,105%,109%,131%
O=C(Nc1ccccc1)c1cc(-n2cnc([N+](=O)[O-])c2)cc(-n2cnc([N+](=O)[O-])c2)n1,107%,113%,122%,99.7%,116%,103%,65.2%,94.1%
CNNc1ncnc2c1cnn2-c1ccc(S(N)(=O)=O)cc1,98.2%,109%,114%,98.6%,104%,100%,99.3%,91.9%
O=C(NC1CCS(=O)(=O)C1)c1ccc(C(=O)c2ccccc2)cc1 (stereo not drawn),107%,121%,101%,95.8%,105%,104%,103%,125%
O=C(O)C1C(c2ccccc2)c2ccccc2C(O)C1CO (stereo not drawn),115%,103%,116%,106%,97%,101%,106%,117%
